Assay results as given in PubChem BioAssay AID2012 (Sanford-Burnham Center for Chemical Genomics, 2009).
The whole screen tested about 290,000 compounds, of which about 2,700 (0.93%) were called active. This is one part of a sample in which actives are shown more often than they occur. No rule for the calls is given here.

Target: Eukaryotic translation initiation factor 4H (Homo sapiens) (UniProt Q15056)
Assay: human eIF4H binding inhibitors, primary screen, translation initiation inhibitor project, biochemical, uHTS, fluorescence polarization (AID 2012);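 also: calls also rest on retests at 20 µM and on dose response follow-up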
Conditions: eIF4H fluorescence polarization binding assay, stronger effect = higher value

Row | Structure (SMILES) | inhibition (at 35 µM) | inhibition (confirmation average, at 20 µM) [%]
1 | COc1ccc(CN2CCN(C(=O)CCC(=O)Nc3nnc(C(C)C)s3)CC2)cc1F | -7.1% (inactive) | –
2 | Cc1cccc(NS(=O)(=O)c2ccc(-c3cnc(C4CC4)o3)cc2)c1 | -2.4% (inactive) | –
3 | O=C(CCN1C(=O)[C@@H]2Cc3ccccc3CN2C1=O)NCCc1ccccc1 | 80.7% (active) | –
4 | Cc1cc(CN(C)C(=O)c2cc(COc3ccc(C)c(C)c3)on2)n[nH]1 | -4.1% (inactive) | –
5 | C=CCN1C(=O)C2(OCCCO2)c2cccc(Cl)c21 | 0.1% (inactive) | –
6 | O=C1CC(c2ccccc2)C(=O)N1c1cccc(O)c1 (stereo not given) | -6.1% (inactive) | –
7 | O=C1CC(N2CCN(c3ccc(F)cc3)CC2)C(=O)N1c1ccccc1 (stereo not given) | -4% (inactive) | –
8 | CCCc1ccc(OCCNC(=O)c2ccccc2Br)cc1 | 8.8% (inactive) | –
9 | Cc1c(C)c2ccc(OCC(=O)N3CCC(C(=O)O)CC3)c(C)c2oc1=O | -4% (inactive) | –
10 | Cc1c(OC(C)C(=O)N[C@@H](Cc2ccccc2)C(=O)O)ccc2c3c(c(=O)oc12)CCCC3 (stereo not given in full) | 5.5% (inactive) | –
11 | O=C(NCCCn1ccnc1)C(=O)NCC1OCCN1S(=O)(=O)c1cc(F)ccc1F (stereo not given) | 86.5% (active) | –
12 | CN1CCCC(OC(=O)COc2ccc(Br)cc2)C1 (stereo not given) | 99.9% (active) | 84.2
13 | CC(=O)N(CN1C(=O)C2CC=CCC2C1=O)c1cccc(Cl)c1 (stereo not given) | 26% (inactive) | –
14 | O=C1c2ccccc2C(=O)N1CCOc1ccc(F)cc1 | 0.9% (inactive) | –
15 | Cc1ccc(-n2nc3ccc(NC(=O)/C=C/c4ccco4)cc3n2)cc1C | 71.7% (active) | 73.8
16 | CC(=O)N1c2ccc(S(=O)(=O)N(C)CC(=O)N(C)Cc3ccccc3)cc2CC1C (stereo not given) | 2.8% (inactive) | –
17 | CC(C)(C)C(=O)OCc1nc(-c2ccc(O)c(O)c2)cs1 | 1.2% (inactive) | –
18 | O=c1nc2s/c(=C\c3ccco3)c(=O)n2nc1Cc1ccccc1 | 96.4% (active) | –
19 | Cc1cc(C)n2nc(SCC(N)=O)nc2n1 | -5.6% (active) | 113
20 | COc1ccc(NC(=O)C2=CC(c3ccc(OC)c(OC)c3)=NS(=O)(=O)N2C)cc1 | 1.5% (inactive) | –
21 | NC(=O)c1ccc(Nc2ccc3nonc3c2[N+](=O)[O-])cc1 | -14.2% (inactive) | –

Row | Structure (SMILES) | inhibition (at 35 µM) | inhibition (confirmation average, at 20 µM) [%]
22 | COc1ccc(C)cc1Nc1nc(C)nc2c1oc1ccccc12 | -11.2% (inactive) | –
23 | CCN(CC)C(=O)C(=O)Nc1cccc(Br)c1 | -3% (inactive) | –
24 | Cc1ccc(Cn2c(C)nc3c(c2=O)c2nc4ccccc4nc2n3Cc2ccco2)cc1 | 18% (inactive) | –
25 | C=CCNc1nnc(SCC(=O)N2CCCCC2)c2ccccc12 | 85.7% (active) | 54.5
26 | C=CCOc1cccc(C2C(C(=O)c3ccc(C)o3)=C(O)C(=O)N2CCCn2ccnc2)c1 (stereo not given) | -4.1% (inactive) | –
27 | O=C(NC1CCCC1)C(c1ccc(Cl)cc1)N(C(=O)c1csnn1)C1CC1 (stereo not given) | -6.1% (inactive) | –
28 | CN(CCOc1ccccc1)C(=O)c1cc(COc2c(F)cccc2F)on1 | -0.6% (inactive) | –
29 | COc1ccc(-n2c(-c3ccc(OC)c(OC)c3)n[nH]c2=S)cc1 | 7.7% (inactive) | –
30 | COCCN1C=C2C(=O)C(C)(OC(=O)C3CCCC3)C(=O)C=C2C=C1c1ccsc1 (stereo not given) | 98.2% (active) | –
31 | O=C(Nc1nnc(S(=O)(=O)N2CCCCCC2)s1)c1cccc(Br)c1 | -8.4% (inactive) | –
32 | O=C(c1ccc(CS(=O)(=O)c2ccccc2)o1)N1CCN(c2ccccc2)CC1 | 93.4% (active) | 73.1
33 | COc1cccc(S(=O)(=O)NCc2ccc(C(=O)NCc3ccccn3)cc2)c1 | -1% (inactive) | –
34 | Cc1ccc(NC(=S)Nc2ccc(F)cc2)cc1 | -11.3% (inactive) | –
35 | Cc1ccc(C2Nc3cccc4cccc(c34)N2)cc1 | 41% (inactive) | –
36 | CC(NC(=O)Cn1cc(C(F)(F)F)cc(Cl)c1=O)c1ccccc1 (stereo not given) | 4.6% (inactive) | –
37 | COC(=O)Cc1ccc(NC(=S)NCc2ccc(Cl)cc2)cc1 | 2% (inactive) | –
38 | CN(CC(=O)Nc1c(Cl)cccc1Cl)C(=O)CNC(=O)C1CCCCC1 | -8.8% (inactive) | –
39 | CCN(CC)S(=O)(=O)c1ccc(N2CC(C(=O)NCc3cccnc3)CC2=O)cc1 (stereo not given) | -0.4% (inactive) | –
40 | CN(CCC1CCOCC1)C(=O)CC1C(=O)NCCN1Cc1cccc(F)c1 (stereo not given) | -3.2% (inactive) | –
41 | COCCCNC(=O)Cc1ccc(-n2c(C)nc3cccnc32)cc1 | 63.6% (inactive) | 13.7
42 | CCOC(=O)C1C(c2ccc(O)cc2)NC(=O)NC1(O)C(F)(F)F (stereo not given) | -0.5% (inactive) | –

Row | Structure (SMILES) | inhibition (at 35 µM) | inhibition (confirmation average, at 20 µM) [%]
43 | Cc1ccc(S(=O)(=O)N2CCC(Oc3ccc(-n4cnnn4)cc3)CC2)cc1 | 1.6% (inactive) | –
44 | COc1ccc(C(=O)C2CCCN(C(=O)c3ccc(OC)o3)C2)c(C)c1 (stereo not given) | -2.6% (inactive) | –
45 | COc1cccc(Nc2ncccc2C(=O)O)c1 | -3.4% (inactive) | –
46 | COc1ccc(C2CC(c3ccc([N+](=O)[O-])cc3)=NN2C(C)=O)cc1 (stereo not given) | 2.5% (inactive) | –
47 | CCN(C(=O)C1CCCN(c2nc(-c3ccc(OC)cc3)no2)C1)c1ccc(OC)cc1 (stereo not given) | -11.8% (inactive) | –
48 | CCOC(=O)C1=C(C)NC(=S)NC1c1cccs1 (stereo not given) | -5% (inactive) | –
49 | O=C(O)CCC(=O)Nc1ccc(OCC2CCCO2)cc1 (stereo not given) | 2.6% (inactive) | –
50 | CS(=O)(=O)c1ccc2c(c1)SC1=NC(=O)/C(=C/c3ccco3)C(=N)N12 | 93.9% (active) | –
51 | COc1ccc(NS(=O)(=O)c2ccc(F)cc2F)cn1 | 65.2% (active) | –
52 | CN(Cc1ccccc1)CC(O)COc1ccc(CNCc2cc3ccccc3s2)cc1 (stereo not given) | -2% (inactive) | –
53 | Cc1ccc(CN2CCN(c3ncccn3)CC2)c(C)c1 | 17.4% (inactive) | –
54 | COc1cc(/C=N/O)ccc1OCc1ccc([N+](=O)[O-])cc1 | 0.1% (inactive) | –
55 | O=C(O)CC(c1ccccc1F)N1Cc2ccccc2C1=O (stereo not given) | 0.1% (inactive) | –
56 | Cc1ccc(C(C[N+](=O)[O-])c2c(C)cc3ccccn23)cc1 (stereo not given) | 54.1% (active) | 84.9
57 | Cc1c(CCC(=O)O)c(=O)oc2cc3occ(-c4ccccc4)c3cc12 | 14.4% (inactive) | –
58 | Cc1cc(C(=O)COC(=O)C2CC2)c(C)n1-c1ccc(F)cc1 | 4.9% (active) | 52.5
59 | CCNCc1cc2cc(C)ccc2[nH]c1=O | 24% (inactive) | –
60 | CN(CC1CCCN(CCc2cccc(C(F)(F)F)c2)C1)C(=O)c1ccc2nc[nH]c2c1 (stereo not given) | -2% (inactive) | –
61 | CC(/C=N/NC(=O)c1cc(-c2ccc3ccccc3c2)n[nH]1)=C\c1ccco1 | 66.1% (inactive) | -19.6
